# Results published in the supplement of paper PMC8728848.
# Many of the other results were omitted from the sample, so the strongest signals are more common in it than they were.
# Legend:
# Assay in all cases: glycan array binding signal (z-score within array); higher = stronger binding
# Conditions in all cases: glycan notation: IUPAC condensed, linker removed
# [1] = target: Fuc(a1-2)Gal(b1-3)GalNAc
# How it was run: (§1)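 Arrays were curated from the Consortium for Functional Glycomics database, 3228 in total, and kept only where the protein sequence was available. Binding is expressed as a within-array Z-score. This score was averaged across arrays of the same protein sequence at different concentrations or buffers and across linkers, and negative values can be read as non-binding.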
# [2] = target: Fuc(a1-2)Gal(b1-3)GlcNAc(b1-2)Man(a1-3)[Fuc(a1-2)Gal(b1-3)GlcNAc(b1-2)Man(a1-6)]Man(b1-4)GlcNAc(b1-4)GlcNAc
# How it was run: as §1
# [3] = target: Fuc(a1-2)Gal(b1-3)GlcNAc(b1-2)Man(a1-3)[Fuc(a1-2)Gal(b1-3)GlcNAc(b1-2)Man(a1-6)]Man(b1-4)GlcNAc(b1-4)[Fuc(a1-6)]GlcNAc
# How it was run: as §1
# [4] = target: Fuc(a1-2)Gal(b1-3)[Fuc(a1-4)]GlcNAc(b1-2)Man(a1-3)[Fuc(a1-2)Gal(b1-3)[Fuc(a1-4)]GlcNAc(b1-2)Man(a1-6)]Man(b1-4)GlcNAc(b1-4)GlcNAc
# How it was run: as §1
# [5] = target: Fuc(a1-2)Gal(b1-4)Fuc(a1-3)]GlcNAc(b1-2)Man(a1-3)[Fuc(a1-2)Gal(b1-4)[Fuc(a1-3)]GlcNAc(b1-2)Man(a1-6)]Man(b1-4)GlcNAc(b1-4)GlcNAc
# How it was run: as §1
# [6] = target: Fuc(a1-2)Gal(b1-4)[Fuc(a1-3)]GlcNAc(b1-3)GalNAc
# How it was run: as §1
# [7] = target: Fuc(a1-2)[GalNAc(a1-3)]Gal(b1-3)GalNAc(b1-3)Gal(a1-4)Gal(b1-4)Glc
# How it was run: as §1
# [8] = target: Fuc(a1-2)[GalNAc(a1-3)]Gal(b1-4)GlcNAc(b1-3)GalNAc
# How it was run: as §1
# [9] = target: Fuc(a1-2)[GalNAc(a1-3)]Gal(b1-4)[Fuc(a1-3)]GlcNAc
# How it was run: as §1
# [10] = target: Fuc(a1-3)[Gal3S(b1-4)]GlcNAc6S
# How it was run: as §1
# [11] = target: Fuc(a1-3)[GalNAc(b1-4)]GlcNAc
# How it was run: as §1
# [12] = target: Gal(a1-3)Gal(b1-4)GlcNAc(b1-2)Man
# How it was run: as §1
# [13] = target: Gal(a1-3)Gal(b1-4)GlcNAc(b1-6)GalNAc
# How it was run: as §1
# [14] = target: Gal(a1-3)[Gal(a1-4)]Gal(b1-4)GlcNAc
# How it was run: as §1
# [15] = target: Gal(a1-6)Glc
# How it was run: as §1
# [16] = target: Gal(b1-3)GalNAc(b1-4)[Neu5Ac(a2-3)]Gal(b1-4)Glc
# How it was run: as §1
# [17] = target: Gal(b1-3)GlcNAc(b1-3)Gal(b1-4)GlcNAc(b1-2)[Gal(b1-3)GlcNAc(b1-3)Gal(b1-4)GlcNAc(b1-6)]Man(a1-6)[Gal(b1-3)GlcNAc(b1-3)Gal(b1-4)GlcNAc(b1-2)Man(a1-3)]Man(b1-4)GlcNAc(b1-4)[Fuc(a1-6)]GlcNAc
# How it was run: as §1
# [18] = target: Gal(b1-3)GlcNAc(b1-3)GalNAc
# How it was run: as §1
# [19] = target: Gal(b1-3)[Fuc(a1-4)]GlcNAc(b1-3)Gal(b1-4)GlcNAc
# How it was run: as §1
# [20] = target: Gal(b1-4)GlcNAc(b1-2)Man(a1-3)[Gal(b1-4)GlcNAc(b1-2)Man(a1-6)]Man(b1-4)GlcNAc(b1-4)GlcNAc
# How it was run: as §1
# [21] = target: Gal(b1-4)GlcNAc(b1-2)Man(a1-3)[GlcNAc(b1-2)Man(a1-6)]Man(b1-4)GlcNAc(b1-4)GlcNAc
# How it was run: as §1
# [22] = target: Gal(b1-4)GlcNAc(b1-2)Man(a1-3)[GlcNAc(b1-4)][Gal(b1-4)GlcNAc(b1-2)Man(a1-6)]Man(b1-4)GlcNAc(b1-4)GlcNAc
# How it was run: as §1
# [23] = target: Gal(b1-4)GlcNAc(b1-2)[Gal(b1-4)GlcNAc(b1-4)]Man(a1-3)[GlcNAc(b1-4)][Gal(b1-4)GlcNAc(b1-2)[Gal(b1-4)GlcNAc(b1-6)]Man(a1-6)]Man(b1-4)GlcNAc(b1-4)[Fuc(a1-6)]GlcNAc
# How it was run: as §1
# [24] = target: Gal(b1-4)GlcNAc(b1-3)Gal(b1-4)GlcNAc(b1-2)[Gal(b1-4)GlcNAc(b1-3)Gal(b1-4)GlcNAc(b1-6)]Man(a1-6)[Gal(b1-4)GlcNAc(b1-3)Gal(b1-4)GlcNAc(b1-2)Man(a1-3)]Man(b1-4)GlcNAc(b1-4)GlcNAc
# How it was run: as §1
# [25] = target: Gal(b1-4)GlcNAc(b1-3)Gal(b1-4)GlcNAc(b1-2)[Gal(b1-4)GlcNAc(b1-3)Gal(b1-4)GlcNAc(b1-6)]Man(a1-6)[Gal(b1-4)GlcNAc(b1-3)Gal(b1-4)GlcNAc(b1-2)Man(a1-3)]Man(b1-4)GlcNAc(b1-4)[Fuc(a1-6)]GlcNAc
# How it was run: as §1
# [26] = target: Gal(b1-4)GlcNAc(b1-3)Gal(b1-4)GlcNAc(b1-3)Gal(b1-4)GlcNAc(b1-3)Gal(b1-4)GlcNAc(b1-2)Man(a1-3)[Gal(b1-4)GlcNAc(b1-3)Gal(b1-4)GlcNAc(b1-3)Gal(b1-4)GlcNAc(b1-3)Gal(b1-4)GlcNAc(b1-2)Man(a1-6)]Man(b1-4)GlcNAc(b1-4)[Fuc(a1-6)]GlcNAc
# How it was run: as §1
# [27] = target: Gal(b1-4)GlcNAc(b1-3)Gal(b1-4)GlcNAc(b1-3)Gal(b1-4)GlcNAc(b1-3)Gal(b1-4)GlcNAc(b1-3)Gal(b1-4)GlcNAc(b1-2)Man(a1-3)[Gal(b1-4)GlcNAc(b1-3)Gal(b1-4)GlcNAc(b1-3)Gal(b1-4)GlcNAc(b1-3)Gal(b1-4)GlcNAc(b1-3)Gal(b1-4)GlcNAc(b1-2)Man(a1-6)]Man(b1-4)GlcNAc(b1-4)GlcNAc
# How it was run: as §1
binder,measurement,setting,value
"LlpA1 (Pseudomonas fluorescens), Q4KHC3 (protein) MGSSHHHHHHSSGLVPRGSHMAWIRYDFTDNGSSVLPARYYMAPNQYLQSPNKRFKLLFQADGNLALYDGAQLAWVADQNTPFTNVSKGNKKDPMMVFMNYGFVLDDPLRGRIWSTTPSDPTMGSREDASLRAFTQVQDDGNIVTVDTIPHWYAPNGRVFTPAVGAAMIIGGTTELVPGQFYSAGEHSLVFQGDGNLVVYGPNSSVIWATYTQNKGGVRCVMQEDGNLVIYAANNGVVWQSGTGGHPGATIRLQANGSFTIVTERPVWARFGYTPTIKPPRVFYPDHKWKTGSYTWNNVF",glycan array binding signal (z-score),[1],-0.757
same,glycan array binding signal (z-score),[2],3.75
same,glycan array binding signal (z-score),[3],-0.133
same,glycan array binding signal (z-score),[4],3.21
same,glycan array binding signal (z-score),[5],3.1
same,glycan array binding signal (z-score),[6],2.56
same,glycan array binding signal (z-score),[7],0.171
same,glycan array binding signal (z-score),[8],-0.468
same,glycan array binding signal (z-score),[9],0.114
same,glycan array binding signal (z-score),[10],-0.653
same,glycan array binding signal (z-score),[11],-0.611
same,glycan array binding signal (z-score),[12],-0.521
same,glycan array binding signal (z-score),[13],0.065
same,glycan array binding signal (z-score),[14],2.71
same,glycan array binding signal (z-score),[15],0.047
same,glycan array binding signal (z-score),[16],-0.058
same,glycan array binding signal (z-score),[17],0.631
same,glycan array binding signal (z-score),[18],-0.529
same,glycan array binding signal (z-score),[19],-0.53
same,glycan array binding signal (z-score),[20],-0.071
same,glycan array binding signal (z-score),[21],0.504
same,glycan array binding signal (z-score),[22],-0.797
same,glycan array binding signal (z-score),[23],2.29
same,glycan array binding signal (z-score),[24],2.3
same,glycan array binding signal (z-score),[25],1.19
same,glycan array binding signal (z-score),[26],1.12
same,glycan array binding signal (z-score),[27],2.15
